Assay results: PubChem BioAssay AID1159580 (chemical genetic matrix, 2015)
Out of some 5,500 compounds screened, about 2,000 (36%) were called active. About 18% were inconclusive and are not listed. Cut-off read from the data, not from the text of the source: active = normalized growth mostly below about 0.91 (no sharp cut-off); inconclusive = no clear call, values can overlap the other calls; inactive = mostly above about 0.92. Some of the results follow.

Experiment: chemical genetic growth profiling, strain panel (AID 1159580);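 note: tested at 20 µM; growth read once vehicle control cultures reached saturation at 30 °C; 1 = growth at the plate median or of vehicle wells; lower values mean less growth of the strain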
Settings: growth OD

Measured: normalized growth

O=c1cc[nH]c(=S)[nH]1
inactive: S. cerevisiae deletion strains, locus YJR075W, strain HOC1, stronger effect = lower value 1.03 | S. cerevisiae deletion strains, locus YKL009W, strain mrt4, stronger effect = lower value 1.04 | S. cerevisiae deletion strains, locus YKL068W, stronger effect = lower value 1 | S. cerevisiae deletion strains, locus YKL085W, strain MDH1 (second series), stronger effect = lower value 1.01 | S. cerevisiae deletion strains, locus YKL085W, strain MDH1, stronger effect = lower value 1.01 | S. cerevisiae deletion strains, locus YKL160W, strain elf1, stronger effect = lower value 1.06 | S. cerevisiae deletion strains, locus YKL190W, strain CNB1, stronger effect = lower value 1.02 | S. cerevisiae deletion strains, locus YKR001C, strain vps1, stronger effect = lower value 1.05 | S. cerevisiae deletion strains, locus YKR026C, strain gcn3, stronger effect = lower value 1.01 | S. cerevisiae deletion strains, locus YKR091W, strain srl3, stronger effect = lower value 1 | S. cerevisiae deletion strains, locus YLL001W, strain dnm1, stronger effect = lower value 1.04 | S. cerevisiae deletion strains, locus YLL026W, stronger effect = lower value 0.999 | S. cerevisiae deletion strains, locus YLL041C, strain sdh2, stronger effect = lower value 1.01 | S. cerevisiae deletion strains, locus YLR027C, strain aat2, stronger effect = lower value 1.02 | S. cerevisiae deletion strains, locus YLR039C, strain RIC1, stronger effect = lower value 1.09 | S. cerevisiae deletion strains, locus YLR058C, strain SHM2, stronger effect = lower value 1.02 | S. cerevisiae deletion strains, locus YLR102C, strain apc9, stronger effect = lower value 0.992 | S. cerevisiae deletion strains, locus YLR113W, strain HOG1, stronger effect = lower value 1.01 | S. cerevisiae deletion strains, locus YLR221C, strain rsa3, stronger effect = lower value 1.01 | S. cerevisiae deletion strains, locus YLR258W, strain gsy2, stronger effect = lower value 0.989 | S. cerevisiae deletion strains, locus YLR262C, strain YPT6 (second series), stronger effect = lower value 1.03 | S. cerevisiae deletion strains, locus YLR262C, strain YPT6, stronger effect = lower value 1.08 | S. cerevisiae deletion strains, locus YLR268W, strain sec22, stronger effect = lower value 1.05 | S. cerevisiae deletion strains, locus YLR320W, strain mms22, stronger effect = lower value 1.06 | S. cerevisiae deletion strains, locus YLR330W, strain CHS5, stronger effect = lower value 1.03 | S. cerevisiae deletion strains, locus YLR342W, strain FKS1 (second series), stronger effect = lower value 1 | S. cerevisiae deletion strains, locus YLR342W, strain FKS1, stronger effect = lower value 1.01 | S. cerevisiae deletion strains, locus YLR357W, strain rsc2, stronger effect = lower value 1.04 | S. cerevisiae deletion strains, locus YLR370C, strain arc18, stronger effect = lower value 0.997 | S. cerevisiae deletion strains, locus YLR371W, strain rom2, stronger effect = lower value 0.996 | S. cerevisiae deletion strains, locus YLR384C, strain iki3, stronger effect = lower value 1.01 | S. cerevisiae deletion strains, locus YLR418C, strain cdc73, stronger effect = lower value 1.03 | S. cerevisiae deletion strains, locus YML016C, strain PPZ1, stronger effect = lower value 1.02 | S. cerevisiae deletion strains, locus YML032C, strain rad52, stronger effect = lower value 1.05 | S. cerevisiae deletion strains, locus YML120C, strain ndi1, stronger effect = lower value 1.01 | S. cerevisiae deletion strains, locus YML124C, strain tub3, stronger effect = lower value 1.01 | S. cerevisiae deletion strains, locus YMR058W, strain fet3, stronger effect = lower value 1.01 | S. cerevisiae deletion strains, locus YMR078C, strain ctf18, stronger effect = lower value 1.02 | S. cerevisiae deletion strains, locus YMR125W, strain sto1, stronger effect = lower value 1.05 | S. cerevisiae deletion strains, locus YMR129W, stronger effect = lower value 0.999 | S. cerevisiae deletion strains, locus YMR205C, strain PFK2, stronger effect = lower value 1.05 | S. cerevisiae deletion strains, locus YMR223W, strain ubp8, stronger effect = lower value 0.992 | S. cerevisiae deletion strains, locus YMR231W, strain pep5, stronger effect = lower value 1.01 | S. cerevisiae deletion strains, locus YMR263W, strain SAP30, stronger effect = lower value 1.03 | S. cerevisiae deletion strains, locus YMR307W, strain GAS1, stronger effect = lower value 1.01 | S. cerevisiae deletion strains, locus YNL067W, strain RPL9B, stronger effect = lower value 1.03 | S. cerevisiae deletion strains, locus YNL071W, strain lat1, stronger effect = lower value 1.02 | S. cerevisiae deletion strains, locus YNL128W, strain TEP1, stronger effect = lower value 1.03 | S. cerevisiae deletion strains, locus YNL153C, strain GIM3, stronger effect = lower value 1.03 | S. cerevisiae deletion strains, locus YNL183C, strain NPR1, stronger effect = lower value 0.921 | S. cerevisiae deletion strains, locus YNL209W, strain ssb2, stronger effect = lower value 1 | S. cerevisiae deletion strains, locus YNL233W, strain BNI4, stronger effect = lower value 1.01 | S. cerevisiae deletion strains, locus YNL248C, strain rpa49, stronger effect = lower value 1.09 | S. cerevisiae deletion strains, locus YNL250W, strain rad50, stronger effect = lower value 1.01 | S. cerevisiae deletion strains, locus YNL271C, strain bni1, stronger effect = lower value 1.01 | S. cerevisiae deletion strains, locus YNL298W, strain CLA4, stronger effect = lower value 1.02 | S. cerevisiae deletion strains, locus YNL307C, strain MCK1, stronger effect = lower value 1.01 | S. cerevisiae deletion strains, locus YNL322C, strain KRE1 (second series), stronger effect = lower value 1.02 | S. cerevisiae deletion strains, locus YNL322C, strain KRE1, stronger effect = lower value 1.02 | S. cerevisiae deletion strains, locus YNR049C, strain mso1, stronger effect = lower value 1 | S. cerevisiae deletion strains, locus YNR052C, strain pop2, stronger effect = lower value 1 | S. cerevisiae deletion strains, locus YOL006C, strain TOP1, stronger effect = lower value 1.1 | S. cerevisiae deletion strains, locus YOL012C, strain htz1 1.32 | S. cerevisiae deletion strains, locus YOL147C, strain pex11, stronger effect = lower value 1.01 | S. cerevisiae deletion strains, locus YOR001W, strain rrp6, stronger effect = lower value 0.972 | S. cerevisiae deletion strains, locus YOR061W, strain CKA2, stronger effect = lower value 1.02 | S. cerevisiae deletion strains, locus YOR069W, strain VPS5, stronger effect = lower value 1.01 | S. cerevisiae deletion strains, locus YOR070C, strain gyp1, stronger effect = lower value 0.997 | S. cerevisiae deletion strains, locus YOR080W, strain dia2, stronger effect = lower value 1 | S. cerevisiae deletion strains, locus YOR083W, strain WHI5, stronger effect = lower value 1.06 | S. cerevisiae deletion strains, locus YOR106W, strain vam3, stronger effect = lower value 1.05 | S. cerevisiae deletion strains, locus YOR136W, strain idh2, stronger effect = lower value 1.01 | S. cerevisiae deletion strains, locus YOR144C, strain elg1, stronger effect = lower value 1.02 | S. cerevisiae deletion strains, locus YOR184W, strain ser1, stronger effect = lower value 1.03 | S. cerevisiae deletion strains, locus YOR231W, strain MKK1, stronger effect = lower value 1.01 | S. cerevisiae deletion strains, locus YOR265W, strain rbl2, stronger effect = lower value 1.02 | S. cerevisiae deletion strains, locus YOR270C, strain vph1, stronger effect = lower value 1.04 | S. cerevisiae deletion strains, locus YOR290C, strain snf2, stronger effect = lower value 1.04 | S. cerevisiae deletion strains, locus YOR316C, strain cot1, stronger effect = lower value 0.998 | S. cerevisiae deletion strains, locus YPL051W, strain arl3, stronger effect = lower value 1.05 | S. cerevisiae deletion strains, locus YPL055C, strain LGE1, stronger effect = lower value 1.06 | S. cerevisiae deletion strains, locus YPL078C, strain atp4, stronger effect = lower value 1.06 | S. cerevisiae deletion strains, locus YPL106C, strain sse1, stronger effect = lower value 1 | S. cerevisiae deletion strains, locus YPL240C, strain hsp82, stronger effect = lower value 1.01 | S. cerevisiae deletion strains, locus YPL241C, strain CIN2, stronger effect = lower value 1.01 | S. cerevisiae deletion strains, locus YPL256C, strain CLN2, stronger effect = lower value 1 | S. cerevisiae deletion strains, locus YPR119W, strain clb2, stronger effect = lower value 1 | S. cerevisiae deletion strains, locus YPR141C, strain kar3, stronger effect = lower value 1.01 | S. cerevisiae deletion strains, locus YPR163C, strain tif3, stronger effect = lower value 1.02 | S. cerevisiae deletion strains, locus YPR167C, strain met16, stronger effect = lower value 1.02 | S. cerevisiae deletion strains, strain wtn01, stronger effect = lower value 1.04 | S. cerevisiae strains, strain wild type, stronger effect = lower value 1.03
